Here are results for eight compounds from PubChem BioAssay (Tox21).

Experiment [1] can be described thus: qHTS assay to identify small molecule agonists of the sonic hedgehog signaling (Shh) pathway (AID 1259368).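 Further: NIH/3T3-derived 3T3Gli1-Luc cells carrying a stable Gli1-driven firefly luciferase reporter; series mostly up to about 92 µM; nearly all actives have a fitted effect of over 15% in size.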 In a few lines: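 Luminescence was read after 30 min at room temperature with luciferase reagent. Before that, 3T3Gli1-Luc cells (NIH/3T3 clone, stable Gli1-Luc reporter; 2,000/well) were exposed to compounds for 24 hr at 37C, 5% CO2, compounds being added 4 hr post-plating.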
For orientation: qHTS replaces the single test concentration by a dilution series.

Experiment [2] can be described thus: qHTS assay to identify small molecule antagonists of the sonic hedgehog signaling (Shh) pathway (AID 1259369). Further: nearly all actives have a fitted effect of over 45% in size. The method in brief:
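Antagonist mode: compound added to 3T3 Gli1-Luc cells followed by conditioned-medium stimulation, 24 h at 37 C, 5% CO2. Inhibition taken as loss of Gli1-driven luciferase luminescence.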

A short description of experiment [3]: qHTS assay to identify small molecule agonists of the androgen receptor (AR) signaling pathway in the presence of an antagonist - cell viability counter screen (AID 1259379; active means well fitted curve in the direction sought with a large enough effect in the repeat runs; an effect the other way counts as inactive or inconclusive;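 further: MDA-kb2 human breast cancer cells carrying an MMTV luciferase reporter; series mostly up to about 92 µM; nearly all actives have a fitted effect of over 25% in size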). The method in brief:
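Cytotoxicity counter-screen run in the same wells as the nilutamide-challenged (3.0 µM final) AR agonist assay in MDA-kb2 cells. Compounds tested at 15 concentrations for 16 h, 37 °C without CO2; CellTiter-Fluor fluorescence read.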

Experiment [4] in a line: qHTS assay to identify small molecule agonists of the estrogen receptor beta (ER-beta) signaling pathway - cell viability counter screen (AID 1259380; active means well fitted curve in the direction sought with a large enough effect in the repeat runs; an effect the other way counts as inactive or inconclusive; further: nearly all actives have a fitted effect of over 30% in size). In a few lines: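 Cell viability counter screen: CellTiter-Glo luminescence (30 min, room temperature) measured in the same wells as the beta-lactamase readout, after 16 hr compound exposure at 37C of ER-beta-bla HEK293T cells in 2% charcoal-stripped FBS medium.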

The nature of experiment [5]: qHTS assay to identify small molecule antagonists of the estrogen receptor beta (ER-beta) signaling pathway - cell viability counter screen (AID 1259382; active means well fitted curve in the direction sought with a large enough effect in the repeat runs; an effect the other way counts as inactive or inconclusive;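 further: HEK293T cells carrying ER-beta-UAS-bla reporter stimulated with estradiol; series mostly up to about 92 µM; nearly all actives have a fitted effect of over 55% in size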). In a few lines:
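Cytotoxicity was measured in the same wells by CellTiter-Glo luminescence after 30 min at room temperature. Cells were ER-beta-bla HEK293T in charcoal-stripped serum, given compound together with 1 nM E2 and incubated 16 h at 37C.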

Experiment [6] concerns the target Estrogen receptor (Homo sapiens) (UniProt P03372). In words: qHTS assay to identify small molecule agonists of the estrogen receptor alpha (ER-alpha) signaling pathway in the presence of an antagonist (AID 1259383). Further: top concentration of the series differs between compounds; nearly all actives have a fitted effect of over 15% in size. In a few lines: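 Agonist-mode confirmation run in the presence of 10.0nM (final) ICI-182,780 antagonist. The reporter was ERE-driven luciferase in VM7Luc4E2 cells, grown in charcoal-stripped serum. Cells were exposed to 15-concentration compound series for 22hr, then ONE-Glo luminescence was read.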

The nature of experiment [7]: qHTS assay to identify small molecule agonists or antagonists of the thyroid stimulating hormone receptor (TSHR) signaling pathway - wild type cell line counter screen (AID 1259384). The method in brief:
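Wild-type HEK293 cells were plated 18 h at 37 C/5% CO2, pin-dosed with compound plus Ro20-1724 medium, held 30 min at room temperature, then given cAMP-d2 and anti-cAMP-cryptate; fluorescence was read after 1 h. Fifteen concentrations, triplicate.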

Experiment [8] deals with Thyrotropin receptor (Homo sapiens) (UniProt P16473). Put plainly: qHTS assay to identify small molecule antagonists of the thyroid stimulating hormone receptor (TSHR) signaling pathway (AID 1259385). Further: nearly all actives have a fitted effect of over 20% in size. The method in brief: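 TSHR-HEK293 cells were plated and held 18 h at 37C/5% CO2, then given compound plus Ro20-1724 and stimulated with TSH at 1.5 ng/mL final. After 30 min at room temperature, cAMP was detected with cAMP-d2/anti-cAMP-cryptate (1 h) by fluorescence.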

The nature of experiment [9]: qHTS assay to identify small molecule agonists of the estrogen receptor alpha (ER-alpha) signaling pathway in the presence of an antagonist - cell viability counter screen (AID 1259386; active means well fitted curve in the direction sought with a large enough effect in the repeat runs; an effect the other way counts as inactive or inconclusive; further: series mostly up to about 92 µM; nearly all actives have a fitted effect of over 30% in size). The method in brief: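 Compounds tested at 15 concentrations for 22 h at 37C alongside 10.0nM (final) ICI-182,780 antagonist, in VM7Luc4E2 cells grown in phenol red-free, charcoal-stripped medium. Viability read by CellTiter-Fluor fluorescence after 1 h reagent incubation.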

Experiment [10] deals with Progesterone receptor (Homo sapiens) (UniProt P06401). In words: qHTS assay to identify small molecule agonists of the progesterone receptor (PR) signaling pathway (AID 1346784). Further: nearly all actives have a fitted effect of over 30% in size. The method in brief: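 Seed PR-UAS-bla HEK 293T cells (2% charcoal-stripped FBS), incubate 6 hr at 37C; add compounds in DMSO, 16 hr at 37C; add LiveBLAzer B/G substrate, 2 hr RT; read fluorescence intensity.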

Experiment [11] has the same target. In words: qHTS assay to identify small molecule antagonists of the progesterone receptor (PR) signaling pathway (AID 1346795; active means well fitted inhibition curve with a large enough effect in the signal ratio in the repeat runs, not every such curve was filed as active; the % refers to the signal ratio). The method in brief: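 Screening used a GripTite HEK293T line with PR-responsive UAS-beta-lactamase. Cells were challenged with compound in the presence of 1 nM R5020 final for 16 hr at 37C; B/G FRET substrate, 2 hr room temperature, fluorescence.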

Experiment [12] in a line: qHTS assay to identify small molecule antagonists of the progesterone receptor (PR) signaling pathway - cell viability counter screen (AID 1346798; active means well fitted curve in the direction sought with a large enough effect in the repeat runs; an effect the other way counts as inactive or inconclusive; further: nearly all actives have a fitted effect of over 50% in size; further: potency means the concentration at half of the fitted maximal effect; on activity change, negative = cytotoxicity: series mostly up to about 92 µM). The method in brief: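 Measures cytotoxicity in parallel with the PR antagonist reporter read: HEK293T PR-UAS-bla cells get compound and R5020 for 16 hr, and remaining viable cells are quantified by CellTiter-Glo luminescence.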

Experiment [13] is described as follows: qHTS assay to identify small molecule agonists of the progesterone receptor (PR) signaling pathway - cell viability counter screen (AID 1346799). Further: nearly all actives have a fitted effect of over 45% in size. In a few lines: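 Using the same plates as the PR reporter screen, HEK293T PR-UAS-bla cells received compounds for 16 hr at 37C and were then lysed with CellTiter-Glo; luminescence was read 30 min later at room temperature.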

Experiment [14] in a line: qHTS assay to identify small molecule antagonists of the TGF-beta/Smad signaling pathway - cell viability counter screen (AID 1346824; active means well fitted curve in the direction sought with a large enough effect in the repeat runs; an effect the other way counts as inactive or inconclusive; further: nearly all actives have a fitted effect of over 50% in size). In a few lines:
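SBE-bla HEK 293T cells were plated overnight at 37 C, then given compounds in DMSO plus TGF-beta1 (added as 0.25 ng/mL solution) for 5 hr. After the bla read, CellTiter-Glo was added to the same wells and luminescence read after 30 min at room temperature.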

A short description of experiment [15]: qHTS assay to identify small molecule agonists of the TGF-beta/Smad signaling pathway - cell viability counter screen (AID 1346829; active means well fitted curve in the direction sought with a large enough effect in the repeat runs; an effect the other way counts as inactive or inconclusive; further: top concentration of the series differs between compounds; nearly all actives have a fitted effect of over 45% in size). The method in brief: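 Tox21 qHTS format: SBE-bla HEK 293T cells treated with DMSO-dissolved compounds for 5 hr; CellTiter-Glo luminescence after 30 min at room temperature.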
Experiment [16] in a line: qHTS assay to identify small molecule agonists of the TGF-beta/Smad signaling pathway (AID 1346859; active means well fitted activation curve with a large enough effect in the signal ratio in the repeat runs, not every such curve was filed as active; the % refers to the signal ratio; further: series mostly up to about 77 µM). In a few lines: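 Beta-lactamase reporter activity downstream of Smad binding elements was measured in stably transfected HEK 293T cells; compounds were incubated for 5 hr, substrate for 2 hr at room temperature.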
The target in experiment [17] is Thyrotropin-releasing hormone receptor (Homo sapiens) (UniProt P34981). In words: qHTS assay to identify small molecule antagonists of the thyrotropin-releasing hormone receptor (TRHR) signaling pathway (AID 1346877; active means well fitted inhibition curve with a large enough effect in the repeat runs, not every such curve was filed as active; further: series mostly up to about 51 µM). In a few lines:
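Antagonist mode: after a 5 min room-temperature compound exposure, cells were stimulated with 1 nM (final) TRH. Dye-loaded TRHR-HEK293 cells were used, and calcium-dependent fluorescence was followed for 3 min, with 15-point titrations run in triplicate.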

A number with no mark means an inactive call. Results filed as inconclusive are left out. The source made the active and inactive calls. Unless noted, the call rests on the fitted dose curve.
On the % scale 0 is the no-effect control and ±100 the full control effect.

Estrogen receptor (Homo sapiens), sequence (P03372 whole entry, looked up): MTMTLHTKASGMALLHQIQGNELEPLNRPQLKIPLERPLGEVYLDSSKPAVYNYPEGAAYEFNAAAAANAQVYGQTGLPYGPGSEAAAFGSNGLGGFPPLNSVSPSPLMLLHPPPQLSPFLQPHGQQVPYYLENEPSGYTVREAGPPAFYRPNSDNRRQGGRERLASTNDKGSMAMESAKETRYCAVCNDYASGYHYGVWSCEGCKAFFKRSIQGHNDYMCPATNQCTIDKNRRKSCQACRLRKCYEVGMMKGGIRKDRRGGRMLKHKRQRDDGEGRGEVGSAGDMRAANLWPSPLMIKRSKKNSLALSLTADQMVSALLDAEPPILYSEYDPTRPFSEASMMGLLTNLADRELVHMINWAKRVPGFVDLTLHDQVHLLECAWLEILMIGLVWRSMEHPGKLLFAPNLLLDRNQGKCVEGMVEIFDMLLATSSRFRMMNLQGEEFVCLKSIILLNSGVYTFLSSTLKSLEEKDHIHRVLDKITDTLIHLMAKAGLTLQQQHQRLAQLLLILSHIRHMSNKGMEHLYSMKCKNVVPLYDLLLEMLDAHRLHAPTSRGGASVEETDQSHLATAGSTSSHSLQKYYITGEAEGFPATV
Thyrotropin-releasing hormone receptor (Homo sapiens), sequence (P34981 whole entry, looked up): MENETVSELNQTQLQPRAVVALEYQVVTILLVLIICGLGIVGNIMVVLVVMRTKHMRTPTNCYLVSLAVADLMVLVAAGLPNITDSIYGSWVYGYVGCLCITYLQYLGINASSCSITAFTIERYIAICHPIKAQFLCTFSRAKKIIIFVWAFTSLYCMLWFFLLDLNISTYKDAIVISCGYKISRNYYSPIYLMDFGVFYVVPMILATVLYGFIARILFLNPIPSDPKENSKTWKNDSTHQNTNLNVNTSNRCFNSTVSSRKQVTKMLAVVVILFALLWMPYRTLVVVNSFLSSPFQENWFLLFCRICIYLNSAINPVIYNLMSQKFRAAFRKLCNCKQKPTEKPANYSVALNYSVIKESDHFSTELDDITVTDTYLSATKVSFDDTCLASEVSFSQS
Progesterone receptor (Homo sapiens), sequence (P06401 whole entry, looked up): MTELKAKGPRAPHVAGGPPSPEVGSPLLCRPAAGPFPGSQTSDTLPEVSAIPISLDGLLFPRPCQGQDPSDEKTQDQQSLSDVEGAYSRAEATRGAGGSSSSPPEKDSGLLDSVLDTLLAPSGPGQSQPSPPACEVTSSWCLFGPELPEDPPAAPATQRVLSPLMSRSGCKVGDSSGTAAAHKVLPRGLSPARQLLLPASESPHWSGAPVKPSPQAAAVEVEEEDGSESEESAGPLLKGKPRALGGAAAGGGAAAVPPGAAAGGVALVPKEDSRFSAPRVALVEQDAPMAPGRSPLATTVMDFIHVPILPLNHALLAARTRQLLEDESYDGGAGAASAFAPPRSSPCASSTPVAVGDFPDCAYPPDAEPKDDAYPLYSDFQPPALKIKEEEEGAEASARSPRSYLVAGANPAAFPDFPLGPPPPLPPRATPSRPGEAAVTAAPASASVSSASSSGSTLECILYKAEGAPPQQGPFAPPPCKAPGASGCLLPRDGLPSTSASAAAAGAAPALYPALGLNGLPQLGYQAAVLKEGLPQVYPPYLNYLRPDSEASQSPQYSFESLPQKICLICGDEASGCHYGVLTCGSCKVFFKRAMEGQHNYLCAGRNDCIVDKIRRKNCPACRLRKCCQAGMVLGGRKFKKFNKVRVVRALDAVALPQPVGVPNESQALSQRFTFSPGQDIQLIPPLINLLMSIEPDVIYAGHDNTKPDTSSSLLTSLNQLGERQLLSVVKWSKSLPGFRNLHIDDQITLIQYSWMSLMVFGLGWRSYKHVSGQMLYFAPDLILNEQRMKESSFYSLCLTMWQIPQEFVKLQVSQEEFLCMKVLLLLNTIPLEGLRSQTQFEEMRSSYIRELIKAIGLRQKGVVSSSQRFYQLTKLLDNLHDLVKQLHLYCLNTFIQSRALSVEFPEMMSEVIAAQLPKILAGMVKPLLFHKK
Thyrotropin receptor (Homo sapiens), sequence (P16473 whole entry, looked up): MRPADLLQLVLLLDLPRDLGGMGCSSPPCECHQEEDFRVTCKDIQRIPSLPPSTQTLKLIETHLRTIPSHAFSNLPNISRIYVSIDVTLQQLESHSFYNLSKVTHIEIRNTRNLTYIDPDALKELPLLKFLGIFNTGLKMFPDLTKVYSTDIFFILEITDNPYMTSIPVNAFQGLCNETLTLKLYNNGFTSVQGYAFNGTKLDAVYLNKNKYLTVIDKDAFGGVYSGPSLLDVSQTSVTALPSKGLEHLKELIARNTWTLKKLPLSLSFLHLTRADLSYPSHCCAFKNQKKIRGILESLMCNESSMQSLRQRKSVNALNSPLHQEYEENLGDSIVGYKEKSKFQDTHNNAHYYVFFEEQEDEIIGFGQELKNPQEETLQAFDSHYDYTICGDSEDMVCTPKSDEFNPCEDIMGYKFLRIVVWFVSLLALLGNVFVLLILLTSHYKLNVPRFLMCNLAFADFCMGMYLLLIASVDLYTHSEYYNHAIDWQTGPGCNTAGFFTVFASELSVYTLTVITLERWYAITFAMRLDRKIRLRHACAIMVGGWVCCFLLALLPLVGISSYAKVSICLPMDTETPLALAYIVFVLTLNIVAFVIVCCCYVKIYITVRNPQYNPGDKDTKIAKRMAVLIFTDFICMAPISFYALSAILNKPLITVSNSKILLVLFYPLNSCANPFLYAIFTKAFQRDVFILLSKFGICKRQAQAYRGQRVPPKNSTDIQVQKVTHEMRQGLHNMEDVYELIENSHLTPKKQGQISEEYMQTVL

`CC(C)(C)NCCNC(C)(C)C`: the compound was called inactive in experiment [1], in experiment [7], in [15] and in experiment [16]. For the same compound, the Potency result in experiment [2], in experiment [3], in experiment [4], in experiment [5], in experiment [6] and in [8] was “inactive” each time. The Potency result in [9], in experiment [10], in [11], in experiment [13] and in experiment [14] was “inactive” in each case. For the same compound, the Potency in experiment [12] was 0.864 µM (active).

Consider `CCOC(=O)CC(C)=O`, for which the compound was called inactive in experiment [1] and in [7]. For the same compound, the Potency result in experiment [2], in [3], in experiment [4], in experiment [5], in experiment [8] and in [9] was “inactive” in each case. Besides, the Potency result in experiment [10], in [11], in [12], in [13] and in experiment [14] was “inactive” each time.

`CN(C)CCCNCCCN(C)C`: the outcome in experiment [1], in experiment [7], in experiment [15], in experiment [16] and in experiment [17] was inactive. Besides, the Potency result in experiment [2], in experiment [3], in [4], in experiment [5], in experiment [6] and in experiment [8] was “inactive” throughout. For the same compound, the Potency result in [9], in [10], in experiment [11], in experiment [12] and in [13] was “inactive” each time.

As for `C=COCC1CCC(CO)CC1` (configuration not stated), the compound was classed as inactive in experiment [1], in [7], in experiment [15], in experiment [16] and in [17]. For the same compound, the Potency entry in experiment [2], in experiment [3], in experiment [4], in [5], in experiment [6] and in experiment [8] was “inactive” each time. Further, the Potency result in [9], in [10], in experiment [11], in experiment [12], in [13] and in experiment [14] was “inactive” each time.

On to `Cn1cc(S(C)=O)c(=O)c2ccc(F)cc21` (configuration not stated), for which the outcome in experiment [1], in experiment [7], in [15], in experiment [16] and in experiment [17] was inactive. Further, the Potency result in [2], in experiment [3], in experiment [4], in experiment [5], in experiment [6] and in experiment [8] was “inactive” each time. In addition, the Potency entry in experiment [9], in experiment [10], in [11], in experiment [12], in [13] and in experiment [14] was “inactive” each time.

In the case of `CCc1nccnc1CC`, the activity change in experiment [1] was 0.457% [at 18.9 µM]. Further, the Potency result in experiment [2], in experiment [11] and in experiment [12] was “inactive” in each case. Also, the activity change, negative = cytotoxicity was 1.15% [at 19 µM] in [3]; 3.58% [at 19 µM] in experiment [4]; 15.2% [at 19 µM] in [5]; 1.02% [at 19 µM] in experiment [9]; -10.8% [at 19 µM] in experiment [13]; 3.37% [at 15.8 µM] in experiment [15]. The activation in [6] is -0.0927% [at 19 µM]; in experiment [10], 0.626% [at 19 µM]. Moreover, in [7], the cAMP activity change was -3.22% [at 18.9 µM]. The activity change, negative = inhibition in experiment [8] is 0.0688% [at 19 µM]. In experiment [14], the viability change, negative = cytotoxic was 4.47% [at 15.8 µM].

Regarding `Cc1cc(O)cc2c1O[C@](C)(CCC[C@H](C)CCC[C@H](C)CCCC(C)C)CC2`, the outcome in experiment [1], in experiment [7], in experiment [15], in experiment [16] and in experiment [17] was inactive. Further, the Potency entry in experiment [2], in experiment [3], in experiment [4], in [5], in [6] and in experiment [8] was “inactive” in each case. Also, the Potency entry in [9], in experiment [10], in experiment [11], in [12], in experiment [13] and in experiment [14] was “inactive” each time.

Turning to `O=C1CCCN1C1CCCCC1`, the result in [1], in [7], in experiment [15] and in [16] was inactive. Also, the Potency entry in [2], in [3], in [4], in [5], in [6] and in experiment [8] was “inactive” in each case. Besides, the Potency entry in experiment [9], in experiment [10], in experiment [11], in experiment [12], in experiment [13] and in [14] was “inactive” throughout.
